For some of these results: Entries with a potency or affinity are not part of this list.
Experiments:
Parameters in all cases: scale not given: direction of the effect not stated beside the values
[1] = target: Protein translocase subunit SecA (Escherichia coli (strain K12)) (UniProt P10408); test: Assay to Identify E. coli SecA ATPase Inhibitors; assay type: functional; settings: 30 µM
[2] = target: T1, Ubiquitin-activating enzyme e1, putative (Leishmania donovani (strain BPK282A1)) (UniProt E9BSI1); test: Leishmania donovani Ubiquitin Activating Enzyme (LdE1); assay type: functional; settings: 30 µM
T1 sequence (whole entry): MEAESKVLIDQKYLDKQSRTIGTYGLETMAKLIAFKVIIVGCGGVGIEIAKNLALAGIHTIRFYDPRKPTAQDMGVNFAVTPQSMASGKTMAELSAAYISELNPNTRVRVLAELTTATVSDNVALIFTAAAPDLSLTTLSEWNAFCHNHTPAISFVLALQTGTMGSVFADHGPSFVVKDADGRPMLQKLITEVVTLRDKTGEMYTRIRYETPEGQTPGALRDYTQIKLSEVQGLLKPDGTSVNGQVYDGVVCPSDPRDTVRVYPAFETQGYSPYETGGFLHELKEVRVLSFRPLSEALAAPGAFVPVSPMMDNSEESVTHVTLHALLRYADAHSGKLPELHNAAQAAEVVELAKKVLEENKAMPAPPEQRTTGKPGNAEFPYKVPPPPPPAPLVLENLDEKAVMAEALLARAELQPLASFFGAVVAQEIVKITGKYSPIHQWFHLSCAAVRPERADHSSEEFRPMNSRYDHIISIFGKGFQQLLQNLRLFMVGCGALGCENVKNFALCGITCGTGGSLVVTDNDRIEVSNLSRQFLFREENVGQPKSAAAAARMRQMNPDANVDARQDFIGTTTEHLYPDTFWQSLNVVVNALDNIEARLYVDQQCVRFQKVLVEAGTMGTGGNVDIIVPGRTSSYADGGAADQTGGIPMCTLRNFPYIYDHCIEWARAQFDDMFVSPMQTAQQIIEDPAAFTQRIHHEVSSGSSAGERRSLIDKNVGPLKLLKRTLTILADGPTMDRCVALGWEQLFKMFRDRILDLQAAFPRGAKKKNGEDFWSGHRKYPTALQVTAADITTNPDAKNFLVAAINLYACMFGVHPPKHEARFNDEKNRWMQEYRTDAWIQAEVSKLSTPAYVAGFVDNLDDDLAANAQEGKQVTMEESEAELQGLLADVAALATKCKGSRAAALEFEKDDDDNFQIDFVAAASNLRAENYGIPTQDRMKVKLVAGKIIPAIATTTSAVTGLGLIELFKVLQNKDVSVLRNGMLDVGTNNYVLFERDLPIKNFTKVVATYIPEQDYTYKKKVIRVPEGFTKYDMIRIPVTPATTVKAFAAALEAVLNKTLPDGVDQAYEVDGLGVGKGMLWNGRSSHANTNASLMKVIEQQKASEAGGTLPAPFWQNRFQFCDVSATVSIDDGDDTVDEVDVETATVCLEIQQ

[3] = target: AMP-activated protein kinase, AMPK (Homo sapiens) (UniProt P54646+O43741+P54619+Q9UGJ0+Q9Y478+Q13131+Q9UGI9); test: AMP-dependent Kinase enzyme assay. An in vitro enzyme assay that detects ADP turnover that is directly proportional to AMPK activity. This uses naive AMPK that is activated during the assay with MK-8722; assay type: functional; settings: 30 µM
[4] = target: Sialic acid-binding Ig-like lectin 9 (Homo sapiens) (UniProt Q9Y336); test: Hs-Siglec9 ALPHAscreen SOP 20170721; settings: 10 µM
Sialic acid-binding Ig-like lectin 9 (Homo sapiens), sequence (Q9Y336 whole entry): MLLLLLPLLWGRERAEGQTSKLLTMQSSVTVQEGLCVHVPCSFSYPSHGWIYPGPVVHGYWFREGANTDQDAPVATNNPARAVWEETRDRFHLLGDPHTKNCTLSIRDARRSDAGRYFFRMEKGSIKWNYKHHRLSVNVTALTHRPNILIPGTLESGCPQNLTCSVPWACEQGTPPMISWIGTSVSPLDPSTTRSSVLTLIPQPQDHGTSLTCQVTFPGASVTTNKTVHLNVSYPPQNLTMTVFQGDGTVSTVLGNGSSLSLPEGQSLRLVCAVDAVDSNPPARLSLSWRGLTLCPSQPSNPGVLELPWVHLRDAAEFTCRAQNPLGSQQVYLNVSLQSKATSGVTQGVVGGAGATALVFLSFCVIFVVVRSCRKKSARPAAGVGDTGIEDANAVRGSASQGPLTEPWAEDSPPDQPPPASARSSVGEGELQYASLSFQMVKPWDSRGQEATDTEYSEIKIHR

Trypanosoma cruzi = test: Trypanosoma cruzi phosphomannomutase and mannose-1-phosphate guanylyltransferase assay; assay type: functional; settings: 10 µM
[5] = target: T2, Arginase-2, mitochondrial (Homo sapiens) (UniProt P78540); test: in vitro enzyme assay to detect the production of urea directly proportional to the activity of Arginase II; assay type: functional; settings: 33.3 µM; further: in the data most compounds retested in dose-response had high values
T2 sequence (whole entry): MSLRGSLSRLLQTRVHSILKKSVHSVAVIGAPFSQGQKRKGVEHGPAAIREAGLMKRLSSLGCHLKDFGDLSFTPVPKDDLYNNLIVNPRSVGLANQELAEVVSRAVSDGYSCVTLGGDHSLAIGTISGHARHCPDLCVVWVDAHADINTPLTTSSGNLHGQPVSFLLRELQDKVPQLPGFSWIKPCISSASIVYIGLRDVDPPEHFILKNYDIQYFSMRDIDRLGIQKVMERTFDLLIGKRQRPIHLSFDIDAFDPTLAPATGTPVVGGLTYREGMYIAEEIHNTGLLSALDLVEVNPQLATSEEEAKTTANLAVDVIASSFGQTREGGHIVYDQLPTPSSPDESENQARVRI

[6] = target: T3, Proteasome subunit beta (Trypanosoma cruzi) (UniProt O96673); test: Trypanosoma cruzi proteasome chymotrypsin-like activity (TcProtChymo) assay.; further: in the data most compounds retested in dose-response had high values; assay type: functional; settings: 9.37 µM
T3 sequence (whole entry): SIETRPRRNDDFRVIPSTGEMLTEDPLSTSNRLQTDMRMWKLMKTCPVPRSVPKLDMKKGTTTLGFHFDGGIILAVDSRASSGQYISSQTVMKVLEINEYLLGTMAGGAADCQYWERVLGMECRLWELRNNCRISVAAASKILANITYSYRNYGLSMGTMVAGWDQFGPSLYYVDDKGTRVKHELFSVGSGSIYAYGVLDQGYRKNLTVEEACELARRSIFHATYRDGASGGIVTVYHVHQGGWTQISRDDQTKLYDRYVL

Homo sapiens = organism: Homo sapiens; test: To identify inhibition of the IFN signalling (Jak-Stat) pathway via expression of an eGFP reporter gene under the control of an IFN-stimulated response element (ISRE) containing MxA promoter.; assay type: functional; settings: 30 µM
[7] = target: T4, Tyrosyl-tRNA synthetase, putative (Trypanosoma cruzi (strain CL Brener)) (UniProt Q4DSP6); test: Trypanosoma cruzi tyrosyl tRNA synthetase (TcYRS) _High Tyrosine SOP; assay type: functional; settings: 30 µM; further: in the data most compounds retested in dose-response had high values
T4 sequence (whole entry): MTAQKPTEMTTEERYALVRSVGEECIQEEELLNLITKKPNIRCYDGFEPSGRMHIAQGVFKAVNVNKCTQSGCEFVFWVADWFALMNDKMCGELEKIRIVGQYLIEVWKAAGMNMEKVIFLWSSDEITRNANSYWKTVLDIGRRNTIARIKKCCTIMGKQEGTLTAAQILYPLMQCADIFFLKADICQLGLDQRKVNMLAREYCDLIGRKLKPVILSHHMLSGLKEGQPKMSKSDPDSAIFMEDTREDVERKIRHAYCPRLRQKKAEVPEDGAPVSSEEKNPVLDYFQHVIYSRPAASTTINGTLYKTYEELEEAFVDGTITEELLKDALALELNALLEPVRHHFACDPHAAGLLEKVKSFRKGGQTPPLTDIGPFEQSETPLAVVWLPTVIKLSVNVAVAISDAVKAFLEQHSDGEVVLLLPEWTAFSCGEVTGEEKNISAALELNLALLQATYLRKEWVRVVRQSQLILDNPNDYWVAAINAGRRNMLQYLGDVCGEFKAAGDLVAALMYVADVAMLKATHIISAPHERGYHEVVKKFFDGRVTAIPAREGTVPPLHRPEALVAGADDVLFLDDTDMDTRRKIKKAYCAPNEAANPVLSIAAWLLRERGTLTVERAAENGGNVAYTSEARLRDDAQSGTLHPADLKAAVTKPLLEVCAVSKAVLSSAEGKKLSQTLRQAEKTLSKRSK

[8] = target: T4, Tyrosyl-tRNA synthetase, putative (Trypanosoma cruzi (strain CL Brener)); test: Trypanosoma cruzi tyrosyl tRNA synthetase (TcYRS) SOP; assay type: functional; settings: 30 µM
[9] = target: Chromo domain-containing protein 1 (Saccharomyces cerevisiae (strain ATCC 204508 / S288c) (Baker's yeast)) (UniProt P32657); test: ScCHD-1 Enzyme Inhibition Assay; assay type: functional; settings: 30 µM; further: in the data most compounds retested in dose-response had high values
Chromo domain-containing protein 1 (Saccharomyces cerevisiae (strain ATCC 204508 / S288c) (Baker's yeast)), sequence (P32657 whole entry, the tested form may be a part): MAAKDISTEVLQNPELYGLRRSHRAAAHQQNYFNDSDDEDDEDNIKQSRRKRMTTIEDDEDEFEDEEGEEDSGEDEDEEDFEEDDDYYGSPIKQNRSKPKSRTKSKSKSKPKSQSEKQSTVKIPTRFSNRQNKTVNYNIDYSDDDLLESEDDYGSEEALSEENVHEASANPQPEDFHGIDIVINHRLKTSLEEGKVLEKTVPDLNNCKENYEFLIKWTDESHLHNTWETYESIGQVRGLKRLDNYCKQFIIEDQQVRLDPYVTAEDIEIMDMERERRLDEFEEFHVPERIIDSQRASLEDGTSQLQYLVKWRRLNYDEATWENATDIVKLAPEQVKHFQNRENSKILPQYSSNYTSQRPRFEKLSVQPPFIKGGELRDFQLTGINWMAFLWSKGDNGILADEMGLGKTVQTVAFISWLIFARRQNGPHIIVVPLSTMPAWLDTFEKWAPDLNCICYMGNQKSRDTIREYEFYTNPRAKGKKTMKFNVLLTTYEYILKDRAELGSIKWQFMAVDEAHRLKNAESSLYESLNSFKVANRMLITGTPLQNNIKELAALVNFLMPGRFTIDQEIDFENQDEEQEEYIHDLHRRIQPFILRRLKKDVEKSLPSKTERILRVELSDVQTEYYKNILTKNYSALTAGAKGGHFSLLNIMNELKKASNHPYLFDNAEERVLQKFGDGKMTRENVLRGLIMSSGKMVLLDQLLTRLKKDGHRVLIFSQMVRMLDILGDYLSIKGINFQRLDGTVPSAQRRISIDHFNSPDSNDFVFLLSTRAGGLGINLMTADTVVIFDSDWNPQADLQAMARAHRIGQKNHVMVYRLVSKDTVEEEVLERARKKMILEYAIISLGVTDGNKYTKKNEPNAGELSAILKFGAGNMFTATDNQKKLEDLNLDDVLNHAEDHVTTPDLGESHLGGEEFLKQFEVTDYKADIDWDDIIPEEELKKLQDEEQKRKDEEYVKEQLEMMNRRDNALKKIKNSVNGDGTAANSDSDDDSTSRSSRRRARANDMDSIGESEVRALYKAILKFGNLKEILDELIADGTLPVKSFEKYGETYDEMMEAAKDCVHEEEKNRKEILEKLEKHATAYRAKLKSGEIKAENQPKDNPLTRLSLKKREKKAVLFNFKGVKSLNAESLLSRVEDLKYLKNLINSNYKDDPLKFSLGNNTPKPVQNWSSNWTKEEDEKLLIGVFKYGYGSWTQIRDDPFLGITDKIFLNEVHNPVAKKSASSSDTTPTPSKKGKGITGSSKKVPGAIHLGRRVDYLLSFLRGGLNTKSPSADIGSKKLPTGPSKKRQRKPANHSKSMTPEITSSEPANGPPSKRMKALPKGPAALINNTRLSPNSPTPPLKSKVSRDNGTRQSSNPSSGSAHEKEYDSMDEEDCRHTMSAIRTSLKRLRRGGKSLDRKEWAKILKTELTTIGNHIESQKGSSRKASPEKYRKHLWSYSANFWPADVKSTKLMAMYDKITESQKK

Protein translocase subunit SecA (Escherichia coli (strain K12)), sequence (P10408 whole entry): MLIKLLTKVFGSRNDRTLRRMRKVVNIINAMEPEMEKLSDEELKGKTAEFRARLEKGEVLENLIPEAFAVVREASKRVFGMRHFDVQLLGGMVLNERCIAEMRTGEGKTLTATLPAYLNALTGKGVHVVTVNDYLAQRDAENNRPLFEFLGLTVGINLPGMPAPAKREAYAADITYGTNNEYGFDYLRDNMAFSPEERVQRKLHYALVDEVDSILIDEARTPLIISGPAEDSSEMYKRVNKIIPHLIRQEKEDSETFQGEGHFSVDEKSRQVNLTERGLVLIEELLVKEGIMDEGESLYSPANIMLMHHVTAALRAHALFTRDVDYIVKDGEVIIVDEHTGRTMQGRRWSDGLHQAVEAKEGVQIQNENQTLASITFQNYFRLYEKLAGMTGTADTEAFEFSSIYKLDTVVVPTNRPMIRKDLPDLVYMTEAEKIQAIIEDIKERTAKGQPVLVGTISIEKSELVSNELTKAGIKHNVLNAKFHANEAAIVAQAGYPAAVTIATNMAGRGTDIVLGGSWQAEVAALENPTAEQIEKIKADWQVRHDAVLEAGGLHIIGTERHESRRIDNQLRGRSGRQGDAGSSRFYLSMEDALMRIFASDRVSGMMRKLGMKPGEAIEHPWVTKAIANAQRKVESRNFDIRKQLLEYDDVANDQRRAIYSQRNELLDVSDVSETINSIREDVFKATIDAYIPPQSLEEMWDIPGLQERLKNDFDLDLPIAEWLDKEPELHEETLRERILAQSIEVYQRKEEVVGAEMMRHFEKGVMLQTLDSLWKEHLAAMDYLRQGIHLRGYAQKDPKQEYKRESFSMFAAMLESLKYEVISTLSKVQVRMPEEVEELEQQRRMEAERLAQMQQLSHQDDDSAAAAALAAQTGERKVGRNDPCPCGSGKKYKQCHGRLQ

Row | Structure (SMILES) | Percent Effect [1] [%] | Percent Effect [2] [%] | Percent Effect [3] [%] | Percent Effect [4] [%] | Percent Effect (Trypanosoma cruzi) [%] | Percent Effect [5] [%] | Percent Effect [6] [%] | Percent Effect (Homo sapiens) [%] | Percent Effect [7] [%] | Percent Effect [8] [%] | Percent Effect [9] [%]
1 | O=C(NCCCn1cccn1)C1(c2ccc(F)cc2)CC1 | 0.73 | 16.4 | 0.361 | 3.37 | 3.72 | 10.4 | 8.87 | -5.73 | 6.45 | 12.5 | -4.26
2 | COc1ccc(C(=O)NCCc2nnc3ccccn23)c(OC)c1 | -6.68 | 5.2 | 5.94 | -6.61 | -7.93 | -3.16 | 13.5 | 13 | 0 | 2.35 | -16.9
3 | CC(C)Sc1ncccc1C(=O)NCc1ccc(CS(C)(=O)=O)cc1 | -4.04 | 13.9 | 0.323 | -3.32 | -1.74 | 4.09 | 18 | 18.1 | 4.17 | 5.06 | -15.6
4 | NCc1cnn(-c2ccccc2C(=O)NCc2ccncc2)c1 | -3.81 | 6.76 | 13.5 | -2.83 | -2.96 | -0.232 | 6.08 | 6.53 | 3.23 | 11.7 | -5.06
5 | Cn1cnnc1C1CCCN(C(=O)Cc2ccc3c(c2)OCCO3)C1 (stereo unspecified) | -1.87 | 13 | -0.424 | -2.52 | 3.82 | -1.05 | 13.7 | 13.2 | 7.62 | 18.8 | -15.4
6 | Cc1cc(CN2CCN(C(=O)NC(C)c3cccnc3)CC2)on1 (stereo unspecified) | -2.66 | 13.2 | -2.63 | 3.25 | 8.08 | 1.92 | 10.7 | 2.49 | -0.49 | 19.5 | -6.79
7 | CC(C)n1cc(CN2CCCN(C(=O)c3ccc[nH]3)CC2)cn1 | -1.88 | 13.5 | -0.748 | -5.21 | 2.73 | 15.8 | 20.2 | -10.5 | 12.9 | 13.4 | -0.327
8 | Cc1noc(C(C)C)c1C(=O)NCC(c1cccc(F)c1)N(C)C (stereo unspecified) | 0.211 | -2.53 | 0.144 | -2.52 | -1.6 | 5.32 | -7.45 | 2.06 | 2.46 | -8.86 | 2.02
9 | N#Cc1ccc(OC2CCN(C(=O)c3ccc4c(c3)OCO4)CC2)nc1 | -3.87 | 13.7 | -6.59 | 16.4 | 6.07 | -0.909 | 2.13 | 8.98 | 3.23 | 15 | -2.59
10 | CC(C)c1nnc2n1CCN(C(=O)c1ccc(-n3cnnc3)cc1)C2 | -9.19 | -10.4 | -7.99 | -9.83 | 8.13 | -7.79 | 13.5 | 0.957 | 5.71 | 18.8 | -23.7
11 | Cc1cnn(CC2CCCN2Cc2nc3ccccc3n2C)c1 (stereo unspecified) | -1.76 | -10.1 | -1.75 | 3.88 | 8.4 | 1.9 | -1.23 | -22.9 | 9.36 | 13.9 | -3.16
